Consider 21 compounds from PubChem BioAssay (NCATS).

Records with an inconclusive call do not appear. Active and inactive are the calls of the source. Unless noted, calls follow the shape of the dose curve; as a rule, active = well fitted curve in the direction sought with a large enough effect; inconclusive = small, poorly fitted or top-dose-only effect, or another doubt; inactive = no such curve, though single readings can be large; an effect the other way counts as inactive or inconclusive.

Test [1] in a line: MultiTox-Fluor Cytotoxicity Assay - LYMP1-001 - Live Cells (AID 947).
Test [2] can be described thus: Cell Viability - LYMP1-002 - Assay at 16 hr (AID 948). The method in brief: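 Acute cytotoxicity is scored as a concentration-dependent fall in intracellular ATP in a human lymphoblastoid line (LYMP1-002) after 16 hr compound exposure at 37 C, measured by luciferase luminescence.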
The target in test [3] is Pyruvate kinase PKM (Homo sapiens) (UniProt P14618). In words: qHTS Assay for Activators of Human Muscle Pyruvate Kinase (AID 954; active = well fitted curve in the direction sought with a large enough effect, not every such curve was filed as active). The method in brief:
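ATP production by PKM2 detected via luciferase luminescence after 1 h room-temperature reaction (0.1 nM enzyme, PEP at Km 0.5 mM, ADP 0.1 mM, pH 7.2 imidazole buffer). Inhibition scaled to no-enzyme control; activation referenced to 0.3 nM enzyme wells.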
A general note: Quantitative high-throughput screening tests each substance at several concentrations.

The nature of test [4]: MultiTox-Fluor Cytotoxicity Assay - LYMP1-002 - Live Cells (AID 955).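 Also: cells exposed to compound for 16 hours.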 The method in brief: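 After 16 h compound exposure at 37 C, live LYMP1-002 lymphoblastoid cells (2500/well) were quantified by cleavage of cell-permeant GF-AFC substrate, read at 405/510 nm after 60 min. Concentration-response fitted with Hill equation for AC50.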
For test [5], the target named is Pyruvate kinase (Leishmania mexicana) (UniProt Q27686). In words: qHTS Validation Assay for Activators of Leishmania Mexicana Pyruvate Kinase (AID 959). Summed up:
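LmPYK E451W 0.2 nM; 0.5 mM PEP, 0.1 mM ADP, 7 mM MgCl2, 50 mM KCl, imidazole pH 7.2, 0.01% Tween 20, 0.05% BSA; 1 h RT; PKLight luminescence; DMSO-normalized.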

Test [6] can be described thus: MultiTox-Fluor Cytotoxicity Assay - LYMP1-002 - Dead Cells (AID 960). Also: nearly all actives have a fitted effect of over 60% in size. Also: potency is read from the fitted curve at half-maximal effect. Summed up: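 Dead-cell fluorescence (Ex/Em 485/520) after 16 h compound exposure at 37 C of LYMP1-002 lymphoblastoid cells in complete medium; AC50 by Hill equation, with data scaled between DMSO and 15 uM tetraoctylammonium bromide.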
Test [7] can be described thus: MultiTox-Fluor Cytotoxicity Assay - LYMP1-003 - Dead Cells (AID 961). Also: nearly all actives have a fitted effect of over 70% in size. The method in brief: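 Dead-cell protease release, detected as bis-AAF-R110 fluorescence at 485/520 nm, was measured in LYMP1-003 cells after 16 h compound treatment at 37 C. AC50 values came from Hill-modeled qHTS curves normalized to DMSO (0%) and 15 uM tetraoctylammonium bromide (100%).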
Test [8] in a line: MultiTox-Fluor Cytotoxicity Assay - LYMP1-003 - Live Cells (AID 962).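 Also: cells exposed to compound for 16 hours at 37 °C; cytotoxic hits lower the live-cell protease signal.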 The method in brief: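 Live-cell protease activity (GF-AFC substrate, 405/510 nm, 60 min at room temperature) after 16 h, 37 C compound exposure of human lymphoblastoid LYMP1-003 cells; concentration-response fitted to the Hill equation for AC50.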
Test [9] in a line: Cell Viability - LYMP1-003 - Assay at 24 hr (AID 963). Summed up: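 Concentration-response qHTS: ATP loss measured by CellTiter-Glo luminescence after 24 h compound exposure at 37 C. Cells were LYMP1-003 human lymphoblastoid, 2500 per well. AC50 derived via standard Hill equation modeling.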
Test [10] can be described thus: Cell Viability - LYMP1-003 - Assay at 40 hr (AID 964). Also: nearly all actives have a fitted effect of over 60% in size. Also: potency is read from the fitted curve at half-maximal effect. The method in brief:
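Viability is taken as cellular ATP, read by CellTiter-Glo luminescence after 40 h of compound exposure at 37 C. Cells: human lymphoblastoid line LYMP1-003 at 2500/well; AC50 values derived by Hill-equation fitting of concentration-response data.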

Test [11] in a line: Cell Viability - LYMP2-004 (AID 966). Also: nearly all actives have a fitted effect of over 65% in size. The method in brief:
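AC50 values come from Hill modelling of concentration-dependent loss of intracellular ATP, measured by CellTiter-Glo luminescence. Human LYMP2-004 lymphoblastoid cells (2500/well) were exposed to compound for 24 h at 37 C.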

The nature of test [12]: Cell Viability - LYMP2-005 (AID 967). Also: series mostly up to about 92 µM. Summed up: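 qHTS viability screen in LYMP2-005 cells: 24 h at 37 C with compound, ATP luminescence via CellTiter-Glo, AC50 from Hill curves.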
Test [13] is described as follows: Cell Viability - LYMP2-009 (AID 968). Also: series mostly up to about 92 µM; nearly all actives have a fitted effect of over 55% in size.
Test [14] is described as follows: Cell Viability - LYMP2-011 (AID 969). Also: nearly all actives have a fitted effect of over 60% in size. The method in brief: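 Cytotoxicity qHTS with ATP content as read-out: lymphoblastoid cells (2500/well) exposed to compound for 24 h at 37 C, then luciferase luminescence measured. Concentration-response data fitted with the standard Hill equation to give AC50.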
Test [15] is described as follows: Cell Viability - LYMP2-013 (AID 970). Also: series mostly up to about 92 µM; nearly all actives have a fitted effect of over 55% in size. Summed up:
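qHTS cytotoxicity: ATP-dependent luminescence (CellTiter-Glo, 30 min room temperature) read after 24 h compound exposure at 37 C of 2500 LYMP2-013 lymphoblastoid cells per well. Concentration-response fitted with Hill equation to give AC50.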

Test [16] is described as follows: Cell Viability - LYMP2-015 (AID 971). Also: nearly all actives have a fitted effect of over 55% in size. The method in brief:
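Cytotoxicity readout: decrease in intracellular ATP (CellTiter-Glo luminescence) in 2500 LYMP2-015 lymphoblastoid cells/well after 24 h compound exposure at 37 C. Concentration-response data fitted with the standard Hill equation to give AC50.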

Test [17] can be described thus: Cell Viability - LYMP2-017 (AID 972). Also: series mostly up to about 92 µM; nearly all actives have a fitted effect of over 55% in size. The method in brief: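 CellTiter-Glo luminescence (cellular ATP, 30 min RT) measured cytotoxicity after 24 hr compound treatment at 37 C. Cells were a human lymphoblastoid line, LYMP2-017, plated at 2500/well and incubated 5 hr first; concentration-response fitted with Hill equation for AC50.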
A short description of test [18]: Cell Viability - LYMP2-019 (AID 973). Also: nearly all actives have a fitted effect of over 55% in size. Summed up: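 AC50 values come from Hill-equation fits of luminescent intracellular ATP (CellTiter-Glo, 30 min, room temperature) following 24 h compound exposure at 37 C. Cells: LYMP2-019 lymphoblastoid line, 2500 per well, in complete culture medium.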
The nature of test [19]: Cell Viability - LYMP2-021 (AID 974). Also: nearly all actives have a fitted effect of over 55% in size. Summed up: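 AC50 values come from Hill-equation fits to CellTiter-Glo luminescence (ATP content), read after 24 hour compound exposure at 37 C of 2500 LYMP2-021 lymphoblastoid cells/well; tetraoctylammonium bromide as positive control.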
Test [20] addresses Pyruvate kinase PKM (Homo sapiens) (UniProt P14618). In words: qHTS Assay for Inhibitors of Human Muscle Pyruvate Kinase (AID 958). The settings on record: purified human PKM enzyme activity. Summed up: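 Enzyme was run at intermediate activity so both inhibitors and activators could be detected. ATP formed from ADP and PEP by 0.1 nM human PKM2 during a 1 h room-temperature incubation was quantified by coupled luciferase luminescence.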

Pyruvate kinase PKM (Homo sapiens), sequence (P14618 whole entry, looked up): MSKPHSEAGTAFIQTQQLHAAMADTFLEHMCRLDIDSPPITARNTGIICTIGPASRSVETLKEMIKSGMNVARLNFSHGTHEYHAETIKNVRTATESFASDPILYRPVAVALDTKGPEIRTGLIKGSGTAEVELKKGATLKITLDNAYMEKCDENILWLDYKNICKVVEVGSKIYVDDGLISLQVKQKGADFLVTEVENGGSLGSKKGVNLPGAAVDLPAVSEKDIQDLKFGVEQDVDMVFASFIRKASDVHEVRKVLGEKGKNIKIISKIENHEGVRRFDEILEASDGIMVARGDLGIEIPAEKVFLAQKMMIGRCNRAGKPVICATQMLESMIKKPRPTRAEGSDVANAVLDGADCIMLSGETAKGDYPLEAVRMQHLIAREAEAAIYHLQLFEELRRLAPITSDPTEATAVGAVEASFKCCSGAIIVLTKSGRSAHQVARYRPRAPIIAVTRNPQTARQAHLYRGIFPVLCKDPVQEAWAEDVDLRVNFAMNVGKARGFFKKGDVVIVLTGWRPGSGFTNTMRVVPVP
Pyruvate kinase (Leishmania mexicana), sequence (Q27686 2-499 E452W): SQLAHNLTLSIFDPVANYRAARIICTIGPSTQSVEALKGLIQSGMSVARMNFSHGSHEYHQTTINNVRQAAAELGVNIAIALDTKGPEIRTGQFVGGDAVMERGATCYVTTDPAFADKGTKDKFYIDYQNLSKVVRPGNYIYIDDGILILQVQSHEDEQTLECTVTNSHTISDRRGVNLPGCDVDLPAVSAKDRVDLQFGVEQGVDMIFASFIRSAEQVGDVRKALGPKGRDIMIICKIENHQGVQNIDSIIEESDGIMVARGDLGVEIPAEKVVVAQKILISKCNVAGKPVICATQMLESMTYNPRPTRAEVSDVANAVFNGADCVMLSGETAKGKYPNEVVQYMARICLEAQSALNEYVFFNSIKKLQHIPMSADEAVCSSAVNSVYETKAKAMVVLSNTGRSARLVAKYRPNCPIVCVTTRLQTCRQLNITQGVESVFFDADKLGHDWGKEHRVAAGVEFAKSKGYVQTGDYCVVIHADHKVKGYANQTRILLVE

Turning to `O=c1c(-c2ccc(O)cc2)coc2cc(O)cc(O)c12`, the compound was called inactive in test [1], in test [2], in test [3], in [4], in test [5] and in [7]. The outcome in test [8], in [9], in [11], in [12], in [13] and in test [14] was inactive. Besides, the call in [15], in test [16], in test [17], in test [18] and in test [19] was inactive. In addition, the Potency result in [6] and in test [10] was “inactive” each time.

Consider `COc1ccc2c(c1)c(CC(=O)O)c(C)n2C(=O)c1ccc(Cl)cc1`, for which the compound was called inactive in [1], in test [2], in test [3], in test [4], in test [7] and in test [8]. The compound was classed as inactive in test [9], in [11], in test [12], in test [13], in test [14] and in [15]. Also, the compound was called inactive in test [16], in test [17], in [18] and in [19]. For the same compound, the Potency result in [6] and in [10] was “inactive” in each case.

As for `NS(=O)(=O)c1cc2c(cc1Cl)NCNS2(=O)=O`, the outcome in test [1], in [2], in [3], in test [4], in test [7] and in [8] was inactive. For the same compound, the compound was classed as inactive in test [9], in [11], in test [12], in test [13], in test [14] and in [15]. In addition, the call in [16], in test [17], in test [18] and in test [19] was inactive. Further, the Potency entry in [10] was “inactive”.

As to `CN1CCN(CCCN2c3ccccc3Sc3ccc(Cl)cc32)CC1`, in test [3], the call was inactive.

On to `Cn1c(=O)c2c(ncn2C)n(C)c1=O`, for which the outcome in test [1], in test [2], in [3], in test [4], in test [7] and in test [8] was inactive. In addition, the outcome in [9], in test [11], in [12], in [13], in test [14] and in [15] was inactive. Moreover, the outcome in [16], in [17], in test [18] and in test [19] was inactive. In addition, the Potency entry in [6] and in [10] was “inactive” each time.

As for `COc1ccc(CCN(C)CCCC(C#N)(c2ccc(OC)c(OC)c2)C(C)C)cc1OC` (centres undefined), the compound was classed as inactive in [1], in test [2], in test [4], in [7], in test [8] and in [9]. Further, the Potency result in [6] and in [10] was “inactive” in each case.

As to `NCCc1cnc[nH]1`, the outcome in [3] was inactive.

Consider `CCOC(=O)c1ncn2c1CN(C)C(=O)c1cc(F)ccc1-2`, for which the compound was called inactive in test [3].

Regarding `Cn1cnc2c1c(=O)[nH]c(=O)n2C`, the compound was classed as inactive in test [3].

As to `Cn1c(=O)c2[nH]cnc2n(C)c1=O`, the compound was called inactive in [1], in test [2], in test [3], in test [4], in [7] and in test [8]. Further, the result in test [9], in test [11], in test [12], in test [13], in test [14] and in test [15] was inactive. Moreover, the call in test [16], in test [17], in test [18] and in [19] was inactive. Also, the Potency entry in test [6] and in test [10] was “inactive” each time.

On to `NCCS(=O)(=O)O`, for which the call in test [1], in test [2], in [3], in [4], in test [7] and in test [8] was inactive. Further, the result in [9], in test [11], in [12], in test [13], in test [14] and in test [15] was inactive. Also, the compound was called inactive in test [16], in [17], in [18] and in test [19]. The Potency entry in test [6] and in test [10] was “inactive” throughout.

Regarding `CN1C(C(=O)Nc2ccccn2)=C(O)c2ccccc2S1(=O)=O`, in [3], the call was inactive.

Regarding `CN(C)CCOC(c1ccccc1)c1ccccc1`, the compound was classed as inactive in test [3].

`NC12CC3CC(CC(C3)C1)C2`: the compound was classed as inactive in test [3].

With `CCc1cccc2c3c([nH]c12)C(CC)(CC(=O)O)OCC3` (centres undefined), the outcome in test [3] was inactive.

For the compound `CC(C)NCC(O)c1ccc(O)c(O)c1` (centres undefined), the call in test [1], in [2], in test [4], in [7], in [8] and in [9] was inactive. In addition, the result in test [11], in test [12], in [13], in [14], in [15] and in [16] was inactive. For the same compound, the call in [17], in test [18] and in test [19] was inactive. Further, the Potency entry in test [6] was “inactive”.

For `Cc1cn([C@H]2C=C[C@@H](CO)O2)c(=O)[nH]c1=O`, the call in test [1], in [2], in test [3], in test [4], in test [7] and in test [8] was inactive. Moreover, the compound was classed as inactive in test [9], in test [11], in [12], in test [13], in test [14] and in test [15]. The compound was classed as inactive in test [16], in [17], in test [18] and in test [19]. The Potency entry in test [6] and in test [10] was “inactive” in each case.

Take `CC(C)C(=O)Nc1ccc([N+](=O)[O-])c(C(F)(F)F)c1`: the compound was classed as inactive in [1], in [2], in test [3], in [4], in test [7] and in [8]. Also, the compound was called inactive in test [9], in test [11], in test [12], in test [13], in [14] and in test [16]. For the same compound, the compound was classed as inactive in [17] and in test [19]. In test [10], the Potency result is “inactive”.

For the compound `Cn1ccc2cc3c(cc21)CCN3C(=O)Nc1cccnc1`, the Potency in [20] was 6310 nM (active).

Turning to `O=C(Nc1ccc([N+](=O)[O-])cc1Cl)c1cc(Cl)ccc1O`, in test [20], the Potency is 3160 nM (active).

For the compound `COc1cc2c(c(OC)c1OC)-c1ccc(OC)c(=O)cc1[C@@H](NC(C)=O)CC2`, the Potency is 50.1 nM (active) in [6] and 20 nM (active) in test [10]. Also, the result in [11] and in [15] was inactive.
